B2AR arrestin ag: ADRB2 beta-arrestin recruitment. 44,000 tested, under 10 active. HTLA Tango cells, beta-arrestin recruitment, luciferase luminescence, 18 h. P07550. Potency, µM (series often up to 46.1 µM), actives largely listed as activators;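 also: potency is read from the fitted curve at half-maximal effect; 0% = DMSO and full agonism = EC100 isoproterenol or metaproterenol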
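Ligand-induced beta-arrestin recruitment to recombinant beta2-AR is measured via a tTA-driven luciferase reporter in Tango cells after 18 hr compound exposure at 37 degrees C. Concentrations span up to 46 microM.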
TSG101-PTAP inh: inhibitors of HIV-1 PTAP binding to human TSG101, validation. Fluorescence polarization, FITC-PTAP peptide/Tsg101, 20 min. Potency, µM (top dose mostly 115 µM), actives largely listed as inhibitors. 44,000 tested, under 10 active; also: potency is read from the fitted curve at half-maximal effect; 0% is about no effect
Target sequence (Q99816 whole entry, looked up): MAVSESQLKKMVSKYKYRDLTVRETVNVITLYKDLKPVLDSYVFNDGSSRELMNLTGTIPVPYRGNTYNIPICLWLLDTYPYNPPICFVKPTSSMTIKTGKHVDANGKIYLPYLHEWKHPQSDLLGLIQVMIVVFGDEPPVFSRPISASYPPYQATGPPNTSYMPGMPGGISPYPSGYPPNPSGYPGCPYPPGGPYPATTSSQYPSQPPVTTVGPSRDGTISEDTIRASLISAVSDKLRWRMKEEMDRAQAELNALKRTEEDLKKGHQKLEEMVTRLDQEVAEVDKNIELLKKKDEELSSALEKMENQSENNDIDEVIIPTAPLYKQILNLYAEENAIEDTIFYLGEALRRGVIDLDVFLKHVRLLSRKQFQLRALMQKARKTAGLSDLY
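Fluorescence polarization: Tsg101 binding domain (10 uM final) in 10 mM HEPES pH 7.5, 0.15 M NaCl, 0.01% Tween 20, 3 mM EDTA, 0.1 mM TCEP; compounds pinned; FITC-PTAP peptide 50 nM final; 20 min, r.t.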
GALK inh: GALK (human) enzyme inhibition; recombinant GALK, Kinase-Glo ATP luminescence, 1 h; Potency, µM (doses to about 57.5 µM), for inactives: top-dose activity, negative = inhibition, usual class: inhibitors; 44,000 tested, under 10 active;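 also: plate controls were full GALK reaction for no effect and reaction lacking GALK for full effect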
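Luminescent ATP-depletion readout (Kinase-Glo Plus) after 1 h room-temperature incubation of human GALK (5 nM) with galactose 100 µM and ATP 35 µM, pH 8.0 HEPES/Mg2+ buffer; compounds tested in qHTS format.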
HTT-AS promoter: HTT-AS promoter activation; 48,000 compounds, 0.24% hits; Potency, µM (doses to about 57.5 µM), inactives show at the highest dose activity change, positive = activation, actives largely listed as activators; HEK293 HTT-AS promoter firefly luciferase reporter, 24 h; response scale: percent change from vehicle, -100% = no light; also: potency is read from the fitted curve at half-maximal effect; nearly all actives have a fitted effect of over 55% in size
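Firefly luciferase readout (Dual-Glo, 10 min RT) after 24 h, 37 °C compound exposure (final up to 57.5 uM) of HEK293 reporter cells cultured 24 h beforehand; PTC124 at 50 uM final as control inhibitor; activity scaled vehicle 0%, zero RLU -100%.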
DRV1 agonist: agonists of human resolvin D1 receptor DRV1 (GPR32); O75388; CHO-K1 GPR32 beta-arrestin PathHunter luminescence, 90 min; zero percent set by DMSO-only wells; activation, % at 76.9 µM; 48,000 compounds, 2.5% hits; AID 1346428;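 active = activation of at least 60% and not above a set upper limit, about 1 call in 100 departs from these limits; inconclusive = activation of 40% to 60%, or above that upper limit; inactive = activation under 40%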; also: 0% is about no effect
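Agonism was scored by beta-Gal fragment complementation (chemiluminescent read, 1 h detection at ambient temperature) reporting beta-arrestin binding to GPR32 in engineered CHO-K1 cells. Compound treatment lasted 90 min at 37 C, normalized to a DMSO basal control.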
HTT prom inh: inhibitors of huntingtin promoter activity; HEK293 HTT promoter firefly luciferase reporter, 24 h; Potency, µM (top dose mostly 57.5 µM), without a hit: top-dose activity change, negative = inhibition, actives largely listed as inhibitors; 48,000 compounds, 0.93% hits; also: potency is read from the fitted curve at half-maximal effect; nearly all actives have a fitted effect of over 50% in size
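HEK293 luciferase promoter-reporter cells (2,500/well) plated 24 h, then compounds added at up to 57.5 uM final for 24 h at 37 °C. Firefly luminescence by Dual-Glo, normalized to vehicle (0%) and zero RLU (-100%).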
* hit, by the source's call; i = inactive; u = inconclusive; x = no result given; [ ] = remark or other dose. The list is not random: actives were taken first. Their share in the collection is about 3.7%. Unless noted, calls follow the shape of the dose curve; as a rule, active = well fitted curve in the direction sought with a large enough effect; inconclusive = small, poorly fitted or top-dose-only effect, or another doubt; inactive = no such curve, though single readings can be large; an effect the other way counts as inactive or inconclusive.

SMILES	B2AR arrestin ag	TSG101-PTAP inh	GALK inh	HTT-AS promoter	DRV1 agonist	HTT prom inh
Cc1cccc(NC(=O)c2c(NC(=O)C(F)(F)F)sc3c2CCCCC3)c1	i	i	-13%	-92%	45	2µM*
Cc1ccccc1OCC(O)Cn1c(=N)n(CCN2CCCCC2)c2ccccc21 (stereo not drawn)	i	i	0%	-29%	20	u
C#C[C@]1(O)CC[C@H]2[C@@H]3CCc4cc(OC5CCCC5)ccc4[C@H]3CC[C@@]21C	x	x	x	1%	68*	3%
CCOc1ccc(NC(=O)NCCCN2CCN(c3ccc(F)cc3)CC2)cc1	i	i	2%	u	9	1%
CCOc1ccc(S(=O)(=O)Nc2ccc3oc(C)c(C(=O)OC(C)C)c3c2)cc1	i	i	2%	-7%	87*	u
CC(C)CCNS(=O)(=O)c1ccc(N2CCCCS2(=O)=O)cc1	i	i	-1%	-21%	10	14µM*
Oc1cccc(Nc2nc(-c3ccccc3)nc3ccccc23)c1	i	i	-19%	-8%	61*	-18%
O=c1cc2nc(-c3ccccc3F)nc(SCc3ccc(Br)cc3)n2[nH]1	i	i	2%	-8%	108*	-10%
C[C@]12C=CC(=O)N[C@@H]1CC[C@H]1[C@H]3CC[C@@H](C(=O)Nc4cc(C(F)(F)F)ccc4C(F)(F)F)[C@@]3(C)CC[C@@H]12	x	x	x	-3%	x	-7%
COc1cccc(CNC(=O)Cn2c(SCC(=O)Nc3ccc(F)cc3)nc3ccccc32)c1	i	i	3%	-27%	46	u
Cc1[nH]c(C=C2C(=O)Nc3ccc(S(=O)(=O)Cc4c(Cl)cccc4Cl)cc32)c(C)c1C(=O)N1CCC[C@H]1CN1CCCC1	x	x	x	-4%	x	-2%
CCOC(=O)N1CCc2c(sc(NCc3sccc3C)c2C(=O)Nc2ccccc2OCC)C1	i	i	1%	-9%	63*	u
COc1ccc(CNC(=O)CCc2c(C)c3cc4c(C)coc4cc3oc2=O)cc1	i	i	7%	x	68*	x
COc1cc(Nc2nc(SCC(=O)c3ccc(Cl)c(Cl)c3)nc3ccccc23)cc(OC)c1	i	i	-5%	-36%	-25	-24%
COC1=C2C[C@@H](C)C[C@H](OC)[C@@H](O)[C@@H](C)C=C(C)[C@H](OC(N)=O)[C@@H](OC)C=CC=C(C)C(=O)NC(=CC1=O)C2=O	x	x	x	-65%	x	u
CCc1ccc(S(=O)(=O)N(C(=O)Oc2ccccc2)c2ccc3oc(C)c(C(=O)OC)c3c2)cc1	i	i	-18%	-91%	-13	7.9µM*
COc1cccc(Nc2c(C(N)=O)cnc3c(C)cc(S(=O)(=O)c4cccc(C(=O)N(C)C)c4)cc23)c1	x	x	x	-8%[25.1 µM]	x	-15%[25.2 µM]
Cc1cc(C)c(S(=O)(=O)NCCc2sc(-c3cccnc3)nc2C)c(C)c1	i	i	2%	-20%	69*	-26%
Cc1ccc([C@@H]2O[C@H](CO)[C@@H](O)[C@H](O)[C@@H]2O)cc1Cc1ccc(-c2ccc(F)cc2)s1	x	x	x	-24%	x	-15%
CN(C)c1ccc(Nc2nc3ccccc3n3nnnc23)cc1	i	i	3%	-17%	-15	-20%
Cc1ccc(Cl)cc1N1CCN(S(=O)(=O)c2ccc3c(c2)C(C(C)C)C(=O)N3)CC1 (stereo not drawn)	i	i	0%	-27%	u	u
CCC1Oc2ccc(C)cc2N(CC(=O)NCc2ccc(OC)cc2)C1=O (stereo not drawn)	i	i	-1%	-16%	64*	-5%
Nc1ncn([C@@H]2O[C@H](CO)[C@@H](O)[C@@H]2O)c(=O)n1	x	x	x	-28%	x	u
CCOc1ccc(-c2nnc(SCC(=O)Oc3ccccc3)o2)cc1	i	i	3%	-89%	-2	2.8µM*
Cc1c(-c2cccc3c(CCCOc4cccc5ccccc45)c(C(=O)O)n(Cc4cccnc4)c23)c(COc2ccc(N3CCN([S+](=O)([O-])N(C)C)CC3)cc2)nn1C	x	x	x	-22%	x	u

High-throughput results as filed in PubChem.
